Screening results deposited in PubChem BioAssay by The Scripps Research Institute Molecular Screening Center.
GPR151 activ: human GPR151 activation; Q8TDV0; activation, % at 11.2 µM; PathHunter beta-arrestin GPR151 cells, luminescence; actives 1% (n = 650,000); in the data active means activation above about 4.9%;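 further: 0% = median of compound wells and 100% = cells with positive control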
FBW7 act: human FBW7 E3 ligase activation, primary screen. Q969H0. AlphaScreen FBW7–phospho-cyclin E peptide binding, activator screen. normalized activity (activation), % at 26.1 µM. actives 0.13% (n = 650,000). AID 1259310; in the data active means normalized activity above about 1.9%;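 further: purified mutant Fbw7 with reduced substrate affinity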
TEAD-YAP inh: TEAD-YAP interaction inhibition; HEK-TIYL cells, TEAD-Gal4/YAP UAS-luciferase luminescence; inhibition, % at 9.12 µM; actives 1.4% (n = 640,000); in the data active means inhibition above about 32%;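 further: 0% = median of test compound wells and 100% = reference inhibitor wells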
MITF inh: inhibitors of human MITF. O75030. AlphaScreen MITF homodimerization, bead proximity signal. inhibition, % at 2.6 µM. actives 0.91% (n = 650,000). AID 1259374; in the data active means inhibition above about 50%;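 further: 0% = vehicle wells with protein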
Target sequence (O75030 whole entry, looked up): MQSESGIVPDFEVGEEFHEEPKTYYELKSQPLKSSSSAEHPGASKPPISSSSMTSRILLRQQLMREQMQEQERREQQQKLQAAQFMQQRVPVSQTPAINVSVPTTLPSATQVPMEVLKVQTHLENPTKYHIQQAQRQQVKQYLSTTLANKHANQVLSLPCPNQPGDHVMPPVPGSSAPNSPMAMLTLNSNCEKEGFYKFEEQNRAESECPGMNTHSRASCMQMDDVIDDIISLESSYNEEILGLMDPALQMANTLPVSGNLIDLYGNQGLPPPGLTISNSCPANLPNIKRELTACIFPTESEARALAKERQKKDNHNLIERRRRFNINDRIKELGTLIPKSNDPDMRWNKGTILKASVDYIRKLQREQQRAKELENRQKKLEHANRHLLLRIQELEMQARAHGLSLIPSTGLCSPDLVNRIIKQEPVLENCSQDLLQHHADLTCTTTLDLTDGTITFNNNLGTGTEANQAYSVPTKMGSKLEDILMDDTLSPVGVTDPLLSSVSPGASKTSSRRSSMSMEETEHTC
MITF inh conf: confirmation of human MITF inhibitors; shares compounds with MITF inh; AlphaScreen MITF homodimerization, biotin/His-MITF beads; inhibition, % at 2.6 µM; actives 16% (n = 4,700); AID 1259372;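 active means inhibition above a cutoff derived from the DMSO control wells, cut at about 28% in these data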;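 further: 0% = MITF dimer wells with DMSO only; inhibitors lower the bead chemiluminescence by keeping MITF from dimerizing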
AlphaScreen DR: AlphaScreen optical interference, dose response counter-screen | shares compounds with MITF inh | AlphaScreen optical interference counterscreen, cell-free | IC50, µM | actives 6% (n = 480) | AID 1259373; call rule not given here
AlphaScreen intf2: optically interferes with AlphaScreen signal | shares compounds with MITF inh | LysRS AlphaScreen counterscreen, signal interference, triplicate | inhibition, % at 2.6 µM | actives 7.6% (n = 4,700) | AID 1259376;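 active means inhibition above a cutoff derived from the DMSO control wells, cut at about 30% in these data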
* = called active by the depositor; . = no result given. Rows were chosen to be rich in hits. Some 3.5% of all compounds tested hit in one or more screens of this group.

SMILES	GPR151 activ	FBW7 act	TEAD-YAP inh	MITF inh	MITF inh conf	AlphaScreen intf2	others
O=S(=O)(Nc1nc2ccccc2nc1NCc1ccc(F)cc1)c1ccccc1	2	0	-1	4	.	.
Cc1ncc(CO)c(/C=N/Nc2ccc(C(F)(F)F)cn2)c1O	4	-1	30	58*	23	100*
CC(NCc1cccnc1)C(=O)Nc1ccccc1 (configuration not stated)	-1	0	-1	75*	11	10
O=C(NCc1ccccc1)c1cc(Sc2ccc(Cl)cc2)nc2ccccc12	0	0	3	3	.	.
COc1ccc(OC)c(CN2CCN(c3ccccn3)CC2)c1	-1	0	-5	47	.	.
CCS(=O)(=O)N1CCN(Cc2cccc(OC)c2)CC1	-1	0	13	57*	10	18
COc1ccc(CN2CCC(C(=O)N3CCOCC3)CC2)c(OC)c1	1	0	-8	56*	11	7
O=C(NCC1CCCO1)C1CCN(Cc2c[nH]c3ccccc23)CC1 (configuration not stated)	0	0	-6	55*	-15	-10
Cc1ccc(C23CC4CC(CC(C4)C2)C3)cc1[N+](=O)[O-]	1	0	-4	54*	4	13
O=C(Nc1ccc2c(c1)OCO2)c1cnc(NCCN2CCOCC2)s1	-2	0	-9	52*	2	10
O=C(N/N=C/c1ccc(O)c(O)c1)c1nc2ccccc2c(=O)[nH]1	1	-1	-33	7	.	.
COc1ccc2cc(C)c3nn(CC(=O)N(C(C)C)C(C)C)c(=O)n3c2c1	2	0	5	3	.	.
O=C(NCc1ccccc1)/C(=C\c1ccco1)NC(=O)c1ccccc1Cl	1	0	-8	-8	.	.
O=C(c1ccco1)N1CCN(Cc2ccccc2[N+](=O)[O-])CC1	-1	1	-12	76*	-3	-1
CCSc1nnc(NC(=O)c2c(-c3ccccc3Cl)noc2C)s1	-1	0	6	114*	25	12
COc1cc(OC)c(CNc2ccc(OC)c(OC)c2)cc1Br	4	0	4	14	.	.
CCCOC(=O)C1=C(C)N(C)C(=O)NC1c1ccccc1Cl (configuration not stated)	1	0	0	-6	.	.
O=S(=O)(Nc1ccc(Cl)c(N2CCCS2(=O)=O)c1)c1ccc2c(c1)CCCC2	0	0	4	1	.	.
COc1cc(CN2CCN(c3ccccn3)CC2)ccc1O	-2	0	1	54*	-3	2
Cc1ccc(C(=O)OCc2cn3ccccc3n2)cc1	-1	0	-4	51*	11	12
Fc1ccc(-c2cc(N3CCN(c4ccccn4)CC3)nc(-c3cccnc3)n2)cc1	1	0	6	73*	15	15
CN(C)c1ccc(C(=O)N=c2sc3cc(S(C)(=O)=O)ccc3n2C)cc1	-1	0	-8	-7	.	.
O=C(NC1CCCCC1N1C(=O)CSC1=O)c1cncc(Br)c1 (configuration not stated)	-1	0	-4	1	.	.
O=C(c1ccncc1)N1CCN(Cc2ccc3ccccc3c2)CC1	1	0	5	79*	-17	-5
CSc1ccc(CN2CCN(C3CCCC3)CC2)cc1	0	0	-4	54*	-1	8
SMILES	GPR151 activ	FBW7 act	TEAD-YAP inh	MITF inh	MITF inh conf	AlphaScreen intf2	others
O=C(O)/C=C/c1cccc(-c2cnn3c(NCCc4ccccn4)ccnc23)c1	0	0	3	53*	3	15
Cc1noc2nc(-c3ccc4c(c3)OCO4)cc(-c3nnc4n3CCCCC4)c12	-1	0	4	3	.	.
C=CCNC(=O)CN1CCN(Cc2nc(-c3ccccc3)cs2)CC1	-3	0	-19	70*	-18	2
CCC(C)NC(=O)CSc1nc2ccccc2c(=O)n1CCCN1CCCCC1CC (configuration not stated)	1	0	1	-5	.	.
CN1CCN(CC(=O)Nc2c3c(nc4ccccc24)CCCC3)CC1	1	0	2	60*	4	13
COc1cccc(CN2CCN(Cc3cccc(Oc4ccccc4)c3)CC2)c1OC	0	0	-7	74*	5	3
CCn1cc(C(=O)N2CCN(c3ccccc3OC)CC2)c(=O)c2ccc(C)nc21	0	0	-1	1	.	.
CCCCOc1ccc(C(=O)Nc2cccc(NC(=O)c3ccc(OCCCC)cc3)n2)cc1	0	0	8	12	.	.
COc1ccc(CN(C)CCc2ccccn2)cc1OC	-2	0	-2	77*	0	2
CC(C)(C)OC(=O)N1C(C(=O)O)CSC1c1cc2c(cc1[N+](=O)[O-])OCO2 (configuration not stated)	0	0	-7	60*	72*	-5	AlphaScreen DR=>6.5
COc1ccc(Cc2cnc(NC(C)=O)s2)cc1	-1	0	-29	0	.	.
O=C1OC(c2ccc(Cl)c(Cl)c2)=N/C1=C\c1ccccc1	1	0	5	-4	.	.
COC(=O)C(C(=O)OC)=C(/C=C/N(C)C)N(C)C	0	0	-5	74*	13	16
Cc1nn(-c2ccc(F)cc2)c(C)c1CNCc1ccccc1	0	0	-3	70*	25	10
COc1cc2cc3c(N)c(C(=O)NCc4ccco4)sc3nc2cc1OC	-1	0	-67	25	.	.
COC(=O)c1ccc(NC(=O)CN2CCN(CC#N)CC2)cc1	-1	0	-7	71*	10	-3
O=C(Nc1ccc(-c2cccc(F)c2)cc1)C1CCCN(C(=O)c2cscn2)C1 (configuration not stated)	-2	0	-33	15	.	.
Oc1ccc(CN2CCN(c3ccccc3)CC2)c2cccnc12	0	0	5	31	.	.
c1ccc(C(NCc2cccnc2)c2ccccc2)cc1	0	0	1	86*	11	14
COc1ccc(CCNc2ccc(Cl)cn2)cc1OC	-1	0	-10	97*	-12	-6
COC(=O)c1ccccc1N=C/C(C(=O)C(F)(F)F)=C(\O)c1cccs1	-1	0	-16	5	.	.
CC(CNC1CCN(c2cccc(NC(=O)C3CC3)c2)CC1)c1ccccc1 (configuration not stated)	1	0	-6	4	.	.
CC(C)c1ccc(NC(=O)C2C3C=CC4(O3)C2C(=O)N(CCN2CCOCC2)C4C(=O)NC2CCCC(C)C2C)cc1 (configuration not stated)	-1	0	1	-10	.	.
